Among the data in PubChem BioAssay (Tox21) are Potency, outcome and max response values, retold here.

A short description of assay [1]: qHTS assay to identify small molecule agonists of H2AX (AID 1224845; active means well fitted activation curve with a large enough effect in the signal ratio in the repeat runs, not every such curve was filed as active; the % refers to the signal ratio; further: potency means the concentration at half of the fitted maximal effect). The procedure, abridged: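 Wild-type CHO-K1 cells plated overnight, then exposed 3 hr at 37C to compounds at 15 concentrations (0.76% DMSO). Lysed, then HTRF anti-pH2AX(S139)-cryptate/anti-H2AX-d2 detection after 24 hr at room temperature; emissions 665 and 620 nm.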
On the technique in general: In qHTS, concentration-response curves come from the screen itself.

Assay [2] is described as follows: qHTS assay to identify small molecule agonists of the hypoxia (HIF-1) signaling pathway (AID 1224846; active means well fitted activation curve with a large enough effect in the signal ratio in the repeat runs, not every such curve was filed as active; the % refers to the signal ratio). The procedure, abridged:
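Reporter induction in HRE-bla ME-180 cells is taken as agonism: cells sit 5 hrs after plating, receive compounds or DMSO only, incubate 17 hrs at 37C under 5% CO2, and are loaded with CCF4-AM for beta-lactamase FRET measurement.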

Assay [3] is described as follows: qHTS assay to identify small molecule agonists of H2AX - cell viability counter screen (AID 1224847; calls by dose curve; further: top concentration of the series differs between compounds; nearly all actives have a fitted effect of over 30% in size). The essentials: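 After overnight plating of 1000 CHO-K1 cells per well, a 15-concentration compound series was applied for 3 hr at 37C. Luminescence from CellTiter-Glo, read following 30 min at room temperature, reflected cell viability.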
The nature of assay [4]: qHTS RealTime-Glo MT Cell Viability Assay in HepG2 cells - 24 hour (AID 1224867). Further: nearly all actives have a fitted effect of over 50% in size. The procedure, abridged:
(§1)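 Viability was tracked continuously by NanoLuc luminescence from prosubstrate reduced by living HepG2 cells, at successive time points over 40 h of compound exposure. Cells with reagent were preincubated 5 h at 37 °C before compound addition.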

Assay [5] in a line: qHTS RealTime-Glo MT Cell Viability Assay in HEK293 cells - 32 hour (AID 1224868). Further: top concentration of the series differs between compounds; nearly all actives have a fitted effect of over 50% in size. The essentials: (§2)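 Viability tracked continuously by luminescence as live cells reduce a prosubstrate for NanoLuc; HEK293 cells preincubated 5 h, compound-treated at 37 C, and read at 0, 8, 16, 24, 32 and 40 h.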
Assay [6] is described as follows: A CellTox Green Cytotoxicity Assay to monitor cytotoxicity in HEK293 cells - 0 hour (AID 1224869). Further: nearly all actives have a fitted effect of over 50% in size. The essentials: (§3)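 Tox21 screen in HEK293: membrane-impermeant cyanine dye fluoresces on binding dead-cell DNA; compound pinned 5 h post-seeding, plates held at 37 C, signal read repeatedly through 40 h.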
Assay [7] is described as follows: qHTS RealTime-Glo MT Cell Viability Assay in HepG2 cells - 40 hour (AID 1224870). Further: nearly all actives have a fitted effect of over 50% in size. Further: potency means the concentration at half of the fitted maximal effect. The procedure, abridged:
(§4)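 HepG2 cells mixed with RealTime-Glo MT reagents (NanoLuc plus cell-permeant prosubstrate) were seeded at 600 cells/well, incubated 5 h at 37 C/5% CO2, then pinned with compounds in DMSO; nonlytic luminescence tracked viability during 40 h treatment.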

The nature of assay [8]: A CellTox Green Cytotoxicity Assay to monitor cytotoxicity in HEK293 cells - 40 hour (AID 1224871). Further: nearly all actives have a fitted effect of over 45% in size. The essentials:
as §3

Assay [9] in a line: qHTS RealTime-Glo MT Cell Viability Assay in HEK293 cells - 16 hour (AID 1224872). The procedure, abridged:
as §2

Assay [10] in a line: qHTS RealTime-Glo MT Cell Viability Assay in HepG2 cells - 8 hour (AID 1224873). Further: nearly all actives have a fitted effect of over 55% in size. The essentials: as §4
Assay [11] in a line: qHTS RealTime-Glo MT Cell Viability Assay in HEK293 cells - 40 hour (AID 1224874). Further: nearly all actives have a fitted effect of over 50% in size. Particulars: RealTime-Glo luminescence; max response: active compounds read low. The procedure, abridged:
(§5)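 HEK293 + NanoLuc + prosubstrate, 600 cells/well; 5 h, 37 C/5% CO2; compound 23 nL in DMSO by pintool; 37 C; luminescence read at 0, 8, 16, 24, 32 and 40 h time points.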

Assay [12] in a line: A CellTox Green Cytotoxicity Assay to monitor cytotoxicity in HEK293 cells - 24 hour (AID 1224875). Further: series mostly up to about 77 µM; nearly all actives have a fitted effect of over 45% in size. The procedure, abridged: as §3
Assay [13] is described as follows: A CellTox Green Cytotoxicity Assay to monitor cytotoxicity in HepG2 cells - 16 hour (AID 1224876). Further: nearly all actives have a fitted effect of over 45% in size. The essentials:
(§6)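 Measurements at 0, 8, 16, 24, 32 and 40 h of treatment captured CellTox Green fluorescence in HepG2 cells that had been co-plated with reagent and preincubated 5 h at 37 C/5% CO2.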

Assay [14] can be described thus: qHTS RealTime-Glo MT Cell Viability Assay in HepG2 cells - 32 hour (AID 1224877). Further: nearly all actives have a fitted effect of over 55% in size. Further: potency means the concentration at half of the fitted maximal effect. The procedure, abridged:
as §1

Assay [15] in a line: A CellTox Green Cytotoxicity Assay to monitor cytotoxicity in HepG2 cells - 24 hour (AID 1224878). Further: nearly all actives have a fitted effect of over 45% in size. The essentials: as §6
Assay [16] can be described thus: A CellTox Green Cytotoxicity Assay to monitor cytotoxicity in HepG2 cells - 40 hour (AID 1224879). Further: nearly all actives have a fitted effect of over 40% in size. The essentials: as §6
The nature of assay [17]: qHTS RealTime-Glo MT Cell Viability Assay in HEK293 cells - 0 hour (AID 1224880). The essentials: as §5
Assay [18] in a line: A CellTox Green Cytotoxicity Assay to monitor cytotoxicity in HEK293 cells - 32 hour (AID 1224881). Further: nearly all actives have a fitted effect of over 40% in size. The essentials:
as §3

Assay [19] is described as follows: qHTS assay to identify small molecule antagonists of the estrogen related receptor (ERR) signaling pathway from Tox21 library (AID 1224848). Further: nearly all actives have a fitted effect of over 50% in size. The procedure, abridged: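 First, 2,000 ERR cells per well were plated and held 6 h at 37 C/5% CO2. Next, compounds in DMSO were pinned in and left 18 h at 37 C. Finally, ONE-Glo was added and luminescence read after 30 min at room temperature.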

Assay [20] in a line: qHTS assay to identify small molecule agonists of the estrogen related receptor (ERR) signaling pathway from Tox21 library (AID 1224849; calls by dose curve; further: nearly all actives have a fitted effect of over 15% in size). The procedure, abridged: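 Tox21 compounds tested for ERR agonism in an NTP reporter cell line: 18 h treatment at 37 C, then ONE-Glo luminescence.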

Unmarked numbers belong to inactive results. Results filed as inconclusive are left out. Active and inactive are the calls of the source. Unless noted, the call rests on the fitted dose curve; in most records, active means well fitted curve in the direction sought with a large enough effect in the repeat runs; inconclusive means weak or mixed curves; inactive means no such curve, though single readings can be large; an effect the other way counts as inactive or inconclusive.
On the % scale 0 is the no-effect control and ±100 the full control effect.

For the compound `O=C(O)CCSCCC(=O)O`, the Potency result in assay [1], in assay [5], in [7], in assay [8], in [9] and in [14] was “inactive” in each case. The Potency entry in [16] and in [17] was “inactive” in each case. For the same compound, the call in assay [2], in assay [3], in assay [4], in assay [6], in assay [10] and in assay [12] was inactive. In addition, the compound was called inactive in assay [13], in [15] and in [18]. Also, the max response in [11] was 0.716%.
Turning to `CCCCCCCCCCCCCCCCCCO`, the Potency result in [1], in assay [5], in [7], in assay [8], in [9] and in [14] was “inactive” each time. In addition, the Potency entry in [16] and in assay [17] was “inactive” in each case. Further, the compound was classed as inactive in assay [2], in assay [3], in assay [4], in assay [6], in assay [10] and in [12]. Also, the outcome in assay [13], in [15] and in [18] was inactive. Moreover, the max response in [11] is -1.19%.
In the case of `CCOc1c(N2CCOCC2)cnn(C)c1=O`, the Potency result in assay [1], in assay [5], in [7], in assay [8], in [9] and in [14] was “inactive” throughout. The Potency result in assay [16] and in assay [17] was “inactive” throughout. The call in [2], in assay [3], in [4], in [6], in [10] and in [12] was inactive. For the same compound, the call in [13], in assay [15] and in assay [18] was inactive. For the same compound, the max response in [11] was 3.38%.
On to `CCN(C=O)CC`, for which the Potency result in [1], in [5], in assay [7], in assay [8], in [9] and in [14] was “inactive” each time. In addition, the Potency result in assay [16] and in assay [17] was “inactive” in each case. Further, the compound was classed as inactive in assay [2], in [3], in assay [4], in [6], in [10] and in assay [12]. The call in [13] and in assay [18] was inactive. The max response in [11] is 2.6%.
For the compound `CC(=O)N1C[C@H](O)C[C@H]1C(=O)O`, the Potency result in assay [1], in assay [5], in assay [7], in assay [8], in assay [9] and in assay [14] was “inactive” throughout. Further, the Potency entry in [16] and in assay [17] was “inactive” throughout. Also, the call in assay [2], in [3], in assay [4], in assay [6], in [10] and in [12] was inactive. Also, the call in assay [13] and in assay [18] was inactive. The max response in [11] was 6.07%.
With `Cc1ncc(COP(=O)(O)O)c(C=O)c1O`, the Potency result in assay [1], in assay [5], in assay [7], in assay [8], in [9] and in assay [14] was “inactive” each time. In addition, the Potency entry in assay [16] and in assay [17] was “inactive” throughout. For the same compound, the compound was classed as inactive in assay [2], in assay [3], in assay [4], in [6], in assay [10] and in assay [12]. The call in assay [13], in [15] and in assay [18] was inactive. In assay [11], the max response was -0.601%.
For the compound `O=C1NC(=O)C2CC=CCC12` (configuration not stated), the Potency result in [1], in [19], in [5], in assay [7], in assay [8] and in assay [9] was “inactive” throughout. The Potency entry in assay [14], in assay [16] and in assay [17] was “inactive” throughout. For the same compound, the compound was classed as inactive in [2], in [20], in assay [4], in [6], in assay [10] and in [12]. Further, the compound was called inactive in [13], in assay [15] and in [18]. In [11], the max response was 11.2%.
In the case of `[K+]`, the Potency result in assay [1], in assay [5], in assay [8] and in assay [9] was “inactive” each time. Also, the compound was called inactive in assay [2], in assay [3], in assay [6], in [10], in assay [12] and in [13]. Besides, the call in assay [15] and in [18] was inactive. Besides, the values for the Potency in assay [7] and in assay [14] were 34.7 µM (active) and 49 µM (active), respectively. Also, the max response in assay [11] is 21.2%.
Regarding `CC(C)=CCC/C(C)=C/C#N`, the Potency entry in assay [1], in assay [5], in assay [8], in assay [9], in assay [14] and in assay [16] was “inactive” throughout. In [17], the Potency result is “inactive”. Moreover, the outcome in [2], in assay [3], in [4], in [6], in [10] and in [13] was inactive. In assay [18], the outcome was inactive. The max response in assay [11] was 2.39%.
For the compound `CCCn1cc[n+](C)c1C`, the Potency entry in assay [1], in [5], in assay [8], in assay [9], in assay [16] and in assay [17] was “inactive” each time. The compound was called inactive in assay [2], in assay [3], in [6], in assay [10], in assay [12] and in [13]. In addition, the outcome in [15] and in [18] was inactive. Also, the Potency in [7] was 45 µM (active). The max response in assay [11] is 0.77%.
For `CC(C)[C@H]1CC[C@@H](C)CC1=O`, the Potency result in [1], in [5], in assay [8], in assay [9], in [14] and in [17] was “inactive” throughout. Moreover, the result in assay [2], in assay [3], in assay [4], in assay [6], in assay [10] and in assay [12] was inactive. Besides, the call in assay [13], in assay [15] and in [18] was inactive. The max response in assay [11] was -1.73%.
`CNC(=O)Nc1ccc(Cl)c(Cl)c1`: the Potency entry in [1], in assay [5], in assay [7], in assay [8], in assay [9] and in assay [14] was “inactive” in each case. In addition, in assay [17], the Potency entry was “inactive”. Besides, the result in [2], in assay [3], in assay [6], in assay [10], in assay [12] and in assay [13] was inactive. Moreover, the call in assay [15] and in [18] was inactive. Further, in assay [11], the max response was -26.8%.
With `CCCCCCCC1CCCC1=O` (configuration not stated), the Potency entry in assay [1], in assay [5], in [8], in [9], in assay [14] and in assay [17] was “inactive” each time. Moreover, the compound was classed as inactive in [2], in assay [3], in assay [6], in assay [10], in [12] and in [13]. In addition, the call in [15] and in assay [18] was inactive. Moreover, the max response in [11] is 18.6%.
For the compound `CC(N)C12CC3CC(CC(C3)C1)C2` (configuration not stated), the Potency result in assay [1], in assay [5], in assay [8], in assay [9], in assay [14] and in assay [16] was “inactive” throughout. Besides, the Potency entry in assay [17] is “inactive”. Further, the call in assay [2], in [3], in assay [4], in [6], in assay [10] and in assay [12] was inactive. Also, the compound was classed as inactive in assay [13], in assay [15] and in [18]. For the same compound, in assay [11], the max response was -3.62%.
Turning to `Cc1nc2ccc(CN(C)c3ccc(C(=O)N[C@@H](CCC(=O)O)C(=O)O)s3)cc2c(=O)[nH]1`, the Potency in [1] was 0.619 µM (active). The result in [2], in [3], in assay [4], in assay [6], in assay [10] and in [12] was inactive. Moreover, the compound was called inactive in assay [13], in assay [15] and in assay [18]. Besides, the Potency entry in assay [5], in assay [7], in assay [8], in [9], in assay [14] and in assay [16] was “inactive” throughout. The Potency entry in assay [17] is “inactive”.
